USP8 inh: inhibitors of human USP8 deubiquitinase; purified USP8, Ub-rhodamine cleavage fluorescence, 30 min; inhibition, % at 20 µM; actives 4.2% (n = 47,000); AID 1645853, 2021
USP17 inh: inhibitors of human USP17 deubiquitinase; purified USP17, Ub-rhodamine cleavage fluorescence, 3 h; inhibition, % at 50 µM; actives 6.5% (n = 47,000); AID 1645855, 2021
Target sequence (A8MUK1 whole entry, looked up): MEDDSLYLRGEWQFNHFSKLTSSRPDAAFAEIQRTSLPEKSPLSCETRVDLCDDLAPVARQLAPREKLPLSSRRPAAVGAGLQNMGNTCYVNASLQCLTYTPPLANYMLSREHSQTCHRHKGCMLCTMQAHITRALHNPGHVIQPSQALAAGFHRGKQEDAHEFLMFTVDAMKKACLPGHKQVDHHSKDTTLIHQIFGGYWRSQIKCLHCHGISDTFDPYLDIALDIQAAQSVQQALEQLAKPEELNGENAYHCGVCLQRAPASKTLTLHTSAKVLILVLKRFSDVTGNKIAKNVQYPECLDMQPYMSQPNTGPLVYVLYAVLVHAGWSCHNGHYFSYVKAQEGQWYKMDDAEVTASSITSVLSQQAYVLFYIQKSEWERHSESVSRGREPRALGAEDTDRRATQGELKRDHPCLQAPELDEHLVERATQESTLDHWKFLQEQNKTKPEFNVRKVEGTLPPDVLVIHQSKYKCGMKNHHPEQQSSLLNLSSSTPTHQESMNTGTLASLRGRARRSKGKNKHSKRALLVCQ
USP30 inh: inhibitors of human USP30 deubiquitinase; AID 1645860, 2021; actives 5.3% (n = 47,000); inhibition, % at 25 µM; purified USP30, Ub-rhodamine cleavage fluorescence; Ubiquitin carboxyl-terminal hydrolase 30 (Homo sapiens), Q70CQ3
USP28 inh: inhibitors of human USP28 deubiquitinase; AID 1645857, 2021; inhibition, % at 25 µM; purified USP28, Ub-rhodamine cleavage fluorescence, 30 min; Ubiquitin carboxyl-terminal hydrolase 28 (Homo sapiens), Q96RU2; actives 3% (n = 47,000)
OTUD3 inh: inhibitors of human OTUD3 deubiquitinase. OTU domain-containing protein 3 (Homo sapiens), Q5T2D3. purified OTUD3, Ub-rhodamine fluorescence, 2 h. inhibition, % at 25 µM. actives 0.7% (n = 47,000). AID 1645858, 2021
* marks the source's active call; other numbers are inactive results; i = inactive; . = no result shown. Shown are actives, neighbours in structure and some others; about 13% of the full set was active somewhere. Cut-off read from the data, not from the text of the source: active = inhibition above about 30%; inactive = the rest.

SMILES	USP8 inh	USP17 inh	USP30 inh	USP28 inh	OTUD3 inh
CCCC(=O)N(Cc1ccccc1)c1nnc(C23CC4CC(CC(C4)C2)C3)s1	7	8	12	12	10
COc1ccccc1-c1noc(C2CCCN2C(=O)Nc2cccc(C)c2C)n1 (configuration not stated)	18	23	49*	8	20
O=C(c1ccccc1)c1cccc2c1NCC2	23	16	20	43*	11
O=C(c1cc(Cl)cc(Cl)c1)N1CC(c2nc(-c3cccnc3)no2)C1	-15	2	30*	10	12
COc1ccc(NC(=O)Cn2cc(C(=O)c3ccccc3)c(=O)c3cc(Cl)ccc32)cc1OC	15	-1	-11	-16	-8
C[C@H]1C(=O)N2CCN(S(=O)(=O)c3ccc4ccccc4c3)C[C@H]2C(=O)N1C	-4	-8	-4	-9	-9
CCOc1ccc([C@@H]2c3c(C)nn(-c4ccccc4)c3NC(=O)[C@H]2NC(=O)c2cccc(C)c2)cc1	-13	8	3	15	5
Cc1cc(C)cc(NC(=O)Cn2cnc(S(=O)(=O)N3CCCC3)c2)c1	-3	-5	1	4	-3
CNc1ccc(Oc2nc(F)c(Cl)c3c2N(CC2CCCO2)CCS3(=O)=O)cc1 (configuration not stated)	25	12	16	-1	1
COc1cccc(CNC(=O)CCCCCn2c(=O)[nH]c3ccccc3c2=O)c1	17	29	41*	12	10
CN(Cc1ccc(Br)cc1)C(=O)c1cccc2cccnc12	4	2	-13	6	5
O=C(c1ccccc1)N1CC[C@@H]2CO[C@@H](CNc3ncccn3)[C@@H]2C1	-57	-6	3	1	1
CC(C)CCn1c(=O)c2ccccc2n2c(CCC(=O)NCc3ccccc3Cl)nnc12	19	-1	-12	-5	0
O=C(C[C@@H]1CCN2C[C@@H]1CCCOc1ccccc1CN(C(=O)COc1ccccc1)CC2=O)N1CCOCC1	-1	71*	79*	55*	2
CN(C)CCCN(C(=O)c1cc2ccccc2oc1=O)c1nc2ccc(F)cc2s1	-80	55*	79*	44*	16
COc1ccc(C(=O)NCCc2cccs2)cc1	0	-3	14	9	10
Cc1c(Cl)cccc1NC(=O)CSc1nc2cn(C)nc2c(=O)n1CC1CC1	43*	20	27	13	2
CC(=O)c1cccc(NC(=O)c2ccc(-c3noc(C)n3)cc2)c1	14	21	14	30*	14
Cn1c(=O)n([C@@H](Cc2ccccc2)C(=O)NCc2ccc(F)cc2)c(=O)c2ccccc21	20	13	46*	26	10
COc1ccccc1CCNC(=O)c1cc(C2CC2)nc2c1cnn2C(C)C	-5	2	-6	15	15
CC1CN(S(=O)(=O)c2ccc(Cl)cc2)Cc2ccccc2N1C (configuration not stated)	14	8	14	8	10
CC(=O)c1ccc(NC(=O)CCc2c(C)c3c(C)nn(-c4ccccc4)c3n(C)c2=O)cc1	1	38*	-8	-3	9
O=C(Cn1c(=O)[nH]c2c(-c3ccccc3)c[nH]c2c1=O)NCc1ccc(Cl)cc1	32*	-10	-11	-9	-7
O=C(c1ccccc1)N1CCc2nc(C(=O)N3CCCCC3)sc2CC1	1	-12	-6	-4	-1
CCOC(=O)c1ccc(NC(=O)CSc2nnc(CNC(=O)c3cccs3)o2)cc1	4	50*	18	4	5
SMILES	USP8 inh	USP17 inh	USP30 inh	USP28 inh	OTUD3 inh
Cc1c2oc3c(C)ccc(C(=O)NC4C(=O)N[C@@H](C(C)C)C(=O)N5CCCC5C(=O)N(C)CC(=O)N(C)C(C(C)C)C(=O)OC4C)c3nc-2c(C(=O)NC2C(=O)N[C@H](C(C)C)C(=O)N3CCCC3C(=O)N(C)CC(=O)N(C)C(C(C)C)C(=O)OC2C)c(N)c1=O (some centres not stated)	17	62*	-112	-11	-24
CCc1nc(C2CCCN2CC(=O)N(C)C2(C#N)CCCCC2)no1 (configuration not stated)	4	-4	-21	-15	-8
CCN1C(=O)COc2cc(-c3noc(C(=O)N4CCN(C)CC4)n3)ccc21	4	-1	-1	-1	8
CC(=O)N1CCc2cc(S(=O)(=O)NC(CC(C)C)C(=O)N3CCC(Cc4ccccc4)CC3)ccc21 (configuration not stated)	3	-1	-1	7	-5
Cc1ccc(S(=O)(=O)c2nnn3c2nc(NCc2ccco2)c2sccc23)cc1	32*	-25	-72	-7	-20
CC(C)CC(=O)N1CCCC(c2nc(N3CCOCC3)ncc2-c2cccnc2)C1 (configuration not stated)	-3	-1	10	-5	-3
O=C(Cn1c(CNC(=O)c2ccccc2)nc2ccccc21)Nc1ccc(F)cc1	72*	88*	78*	37*	23
CCc1noc(-c2ccc(SCC(=O)N3CCCCC3)nc2)n1	7	4	0	7	3
Cc1cccc(NC(=O)C2CC(=O)NC(N3CCN(c4ccccc4)CC3)=N2)c1 (configuration not stated)	34*	11	10	13	17
COc1ncccc1CNC(=O)NC1CCCCC1	8	9	10	7	7
Cc1sc2ncn(CC(=O)Nc3ccccc3)c(=O)c2c1C	-11	39*	-133	23	7
Cc1ccc(S(=O)(=O)c2nnn3c2nc(N2CCN(c4cc(C)ccc4C)CC2)c2ccccc23)cc1	9	12	30*	1	10
Cn1cc2nc(SCC(=O)Nc3ccc(Cl)cc3F)n(CC3CC3)c(=O)c2n1	32*	18	-21	-2	-4
O=C(COc1ccc(Cl)cc1Cl)Nc1noc2ccccc12	5	40*	-13	0	-6
COc1ccc(-n2ccn3c(CCC(=O)Nc4cccc(C)c4)nnc3c2=O)cc1	36*	-5	11	-11	5
CC(/C=C/C(=O)NO[C@@H]1O[C@H](CO)[C@@H](O)[C@H](O)[C@H]1O)=C\C(C)C(=O)c1ccc(N(C)C)cc1 (some centres not stated)	4	43*	19	18	2
NS(=O)(=O)c1cccc(NC(=O)COc2ccc3c(c2)CCC3)c1	2	11	14	28	8
Cc1ncc(CO)c2c1Oc1nc(-c3cccc(Cl)c3)nc(SCC(=O)N3CCCCC3)c1C2	50*	82*	-1	19	22
O=C(NCc1ccco1)C(=O)Nc1ccc(F)c(Cl)c1	0	35*	-11	-12	-9
Cc1ccccc1C(=O)Nc1ccc(Oc2ccc(C(C)(C)C)cc2)nc1	11	6	1	12	2
CN1C[C@H]2CCN(C(=O)c3ccc(Cl)cc3)CC[C@H]2S1(=O)=O	-1	0	-1	-5	-3
O=C(OCCOc1ccccc1)c1ccc(-c2ccccc2)cc1	9	11	21	5	17
